# Assay results: PubChem BioAssay (NCATS)
# Records with an inconclusive call do not appear. Some compounds were tested as several samples or in several runs, with calls that do not always agree. Active and inactive are the calls of the source. Calls come from the whole dose curve; as a rule, active = well fitted cell-killing curve with a large enough effect; inconclusive = small, poorly fitted or top-dose-only effect, or effect the other way; inactive = flat fitted curve, though single readings scatter.
# Test: qHTS assay for cell viability of the p53RE-bla HCT-116 cell line (AID 743292); note: nearly all actives have a fitted effect of over 55% in size
# Conditions: p53RE-bla HCT-116 viability, ATP luminescence, 16 h; series mostly up to 95 µM; activity change, negative = cytotoxicity: at the top concentration
# Text: U.S. Tox21 Program National Center for Advancing Translational Sciences [NCATS] NIH Chemical Genomics Center [NCGC] U.S. Environmental Protection Agency [EPA] National Institutes of Environmental Health Sciences [NIEHS] National Toxicology Program [NTP] U.S. Food and Drug Administration [FDA] Tox21 Assay Overview: The CellTiter-Glo Luminescent Cell Viability Assay (Promega, Madison, WI) is a homogeneous method to determine the number of viable cells in culture based on quantitation of the ATP present, which signals the presence of metabolically active cells. This cell viability assay was used to screen environmental chemicals in the CellSensor p53RE-bla HCT-116 cell line (Invitrogen).
# Tox21 Assay Protocol Summary: Cell viability after compound treatment was measured using a luciferase-coupled ATP quantitation assay (CellTiter-Glo viability assay, Promega, Madison, WI) in CellSensor p53RE-bla HCT-116 cell line (Invitrogen). Total intracellular ATP content corresponds to the number of metabolically competent cells after compound treatment. The cells were dispensed at 4,000 cells/5 uL/well in 1,536-well white/solid bottom assay plates using a Flying Reagent Dispenser (Aurora Discovery, San Diego, CA). The cells were incubated for 5 h at 37 C, followed by the addition of 23 nL of compounds dissolved in DMSO, positive controls or DMSO only using a pintool work station (Kalypsys, San Diego, CA). The assay plates were incubated for 16 h at 37 C, followed by the addition of 5 uL/well of CellTiter-Glo reagent. After 30 min incubation at room temperature, the luminescence intensity of the plates was measured using a ViewLux plate reader (PerkinElmer, Shelton, CT).
# % is set by controls: 0 for no effect and ±100 for the full control effect; potency is the fitted concentration of half-maximal effect.
Compound,"activity change, negative = cytotoxicity",Potency
CCCCN(CC)c1c([N+](=O)[O-])cc(C(F)(F)F)cc1[N+](=O)[O-],-5.18% (inactive),
Cc1cc(Cl)ccc1OC(C)C(=O)O (stereo not given),0.382% (inactive),
CC(C)(C)OOC(C)(C)c1ccc(C(C)(C)OOC(C)(C)C)cc1,-3.57% (inactive),
CCCC1COC(Cn2cncn2)(c2ccc(Cl)cc2Cl)O1 (stereo not given),,inactive
CC(O)CN(CC(C)O)CC(C)O (stereo not given),2.52% (inactive),
COP(=O)(NC(C)=O)SC (stereo not given),0.262% (inactive),
CC(C)(C)C(=O)[C@@H](Oc1ccc(Cl)cc1)n1cncn1,-4.31% (inactive),
CCOP(=S)(OCC)Oc1ccc(S(C)=O)cc1 (stereo not given),6.63% (inactive),
Oc1c(Br)c(Br)c(Br)c(Br)c1Br,-13.3% (inactive),
CCNP(=S)(OC)O/C(C)=C/C(=O)OC(C)C (stereo not given),-0.381% (inactive),
CCOP(=S)(OCC)Oc1ncn(-c2ccccc2)n1,-5.69% (inactive),
CC1=C(C(=O)Nc2ccccc2)SCCO1,-2.83% (inactive),
CCOc1ccc(C(C)(C)COCc2cccc(Oc3ccccc3)c2)cc1,-5.74% (inactive),
COc1nn(C(=O)NS(=O)(=O)c2ccccc2OC(F)(F)F)c(=O)n1C,4.13% (inactive),
CC1(C)[C@H](C(=O)O[C@H](C#N)c2cccc(Oc3ccccc3)c2)[C@@H]1/C=C(\Cl)C(F)(F)F,-17.6% (inactive),
CC(c1ccc(O)cc1)(c1ccc(O)cc1)c1ccc(O)cc1,-22.3% (inactive),
CCCCNC(=O)OCC#CI,-12.5% (inactive),
C[Si](Cn1cncn1)(c1ccc(F)cc1)c1ccc(F)cc1,1.36% (inactive),
O=[As](O)(O)O,-3.02% (inactive),
CCOP(=O)(OCC)Oc1ccc([N+](=O)[O-])cc1,-3.98% (inactive),

Compound,"activity change, negative = cytotoxicity",Potency
N#Cc1cc(I)c(O)c(I)c1,-17.7% (inactive),
O=C1C2(Cl)C3(Cl)C4(Cl)C(Cl)(Cl)C5(Cl)C3(Cl)C1(Cl)C5(Cl)C24Cl (stereo not given),,70.8 µM (active) and inactive
CN(C)P(=O)(N(C)C)N(C)C,1.72% (inactive),
CNC(=O)Oc1cc(C)cc(C(C)C)c1,2.2% (inactive),
CCN(CC)C(=O)C(C)Oc1cccc2ccccc12 (stereo not given),5.57% (inactive),
ClCc1ccccc1Cl,-1.82% (inactive),
CCC(CC)Nc1c([N+](=O)[O-])cc(C)c(C)c1[N+](=O)[O-],-22.5% (inactive),
COc1cccc(C(=O)NN(C(=O)c2cc(C)cc(C)c2)C(C)(C)C)c1C,6.82% (inactive),
O=Cc1cccc(Oc2ccccc2)c1,-2.27% (inactive),
Oc1ccc(C2(c3ccc(O)cc3)c3ccccc3-c3ccccc32)cc1,,31.6 µM (active)
C(=NC1CCCCC1)=NC1CCCCC1,-20.9% (inactive),
O=[N+]([O-])c1ccc(Cl)c([N+](=O)[O-])c1,-4.47% (inactive),
Clc1ccc([C@@]2(Cn3cncn3)C[C@H](Br)CO2)c(Cl)c1,-0.841% (inactive),
CCC(C)(c1ccc(O)cc1)c1ccc(O)cc1,0.0532% (inactive),
COc1ccc(O)c(C(C)(C)C)c1,-1.26% (inactive),
O=S1OC[C@@H]2[C@H](CO1)[C@@]1(Cl)C(Cl)=C(Cl)[C@]2(Cl)C1(Cl)Cl (stereo not given in full),,inactive
CCC[CH2][Sn]([CH2]CCC)([CH2]CCC)[O][Sn]([CH2]CCC)([CH2]CCC)[CH2]CCC,,22.4 µM (active)
Fc1ccc(Oc2ccnc3cc(Cl)cc(Cl)c23)cc1,-22% (inactive),
CCOC(=O)Nc1cccc(OC(=O)Nc2ccccc2)c1,-12.1% (inactive),
COCC(=O)N(c1c(C)cccc1C)[C@H](C)C(=O)OC,-11.3% (inactive),
